Common to all, as to assay: PBM; 200 nM protein, PBS
Common to all, as to settings: dsDNA, one strand shown

Test [1] concerns the target HESX1 (Homo sapiens, UniProt Q9UBX0 95-180, R165K).
Test [2] addresses SHOX (Homo sapiens, UniProt O15266 103-189).
Test [3] addresses ALX4 (Homo sapiens, UniProt Q9H161 200-286, Q225E).
Test [4] deals with HESX1 (Homo sapiens, UniProt Q9UBX0 95-180).
In test [5] the target is MSX2 (Homo sapiens, UniProt P35548 130-214, R199I).
The target in test [6] is ALX1 (Homo sapiens, UniProt Q15699 118-204, L144V).
The target of test [7] is ALX3 (Homo sapiens, UniProt O95076 139-225, N203Q).
Test [8] deals with SHOX (Homo sapiens, UniProt O15266 103-189, R173C).
For test [9], the target named is ALX1 (Homo sapiens, UniProt Q15699 118-204, L144R).
In test [10] the target is ALX3 (Homo sapiens, UniProt O95076 139-225).
In test [11] the target is PROP1 (Homo sapiens, UniProt O75360 56-141).
Test [12] deals with HESX1 (Homo sapiens, UniProt Q9UBX0 95-180, R109Q).
For test [13], the target named is PROP1 (Homo sapiens, UniProt O75360 56-141, R99H).
The target of test [14] is ALX3 (Homo sapiens, UniProt O95076 139-225, L168Q).
For test [15], the target named is HESX1 (Homo sapiens, UniProt Q9UBX0 95-180, P111T).
In test [16] the target is ALX3 (Homo sapiens, UniProt O95076 139-225, L168V).
Test [17] addresses PROP1 (Homo sapiens, UniProt O75360 56-141, F88S).
In test [18] the target is HESX1 (Homo sapiens, UniProt Q9UBX0 95-180, F115L).
The target in test [19] is ALX1 (Homo sapiens, UniProt Q15699 118-204).
Test [20] deals with ALX3 (Homo sapiens, UniProt O95076 139-225, N203S).
Chain of ALX3 (Homo sapiens, UniProt O95076 139-225, N203S) (O95076 139-225 N203S): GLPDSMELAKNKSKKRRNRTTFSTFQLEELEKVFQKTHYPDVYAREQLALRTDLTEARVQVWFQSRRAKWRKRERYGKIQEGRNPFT

Chain of HESX1 (Homo sapiens, UniProt Q9UBX0 95-180) (Q9UBX0 95-180): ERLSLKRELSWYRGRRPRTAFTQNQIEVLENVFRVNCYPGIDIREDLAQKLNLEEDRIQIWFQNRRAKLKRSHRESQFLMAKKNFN
Chain of ALX3 (Homo sapiens, UniProt O95076 139-225, L168Q) (O95076 139-225 L168Q): as the sequence (O95076 139-225 N203S) above, with L30Q, S65N counted along it
Chain of PROP1 (Homo sapiens, UniProt O75360 56-141, R99H) (O75360 56-141 R99H): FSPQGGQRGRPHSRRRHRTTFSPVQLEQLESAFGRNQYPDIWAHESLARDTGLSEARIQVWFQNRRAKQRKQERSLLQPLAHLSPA
Chain of SHOX (Homo sapiens, UniProt O15266 103-189, R173C) (O15266 103-189 R173C): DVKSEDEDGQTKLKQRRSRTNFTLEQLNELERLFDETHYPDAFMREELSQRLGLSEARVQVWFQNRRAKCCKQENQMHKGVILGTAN
Chain of HESX1 (Homo sapiens, UniProt Q9UBX0 95-180, F115L) (Q9UBX0 95-180 F115L): as the sequence (Q9UBX0 95-180) above, with F21L counted along it
Chain of SHOX (Homo sapiens, UniProt O15266 103-189) (O15266 103-189): as the sequence (O15266 103-189 R173C) above, with C71R counted along it
Chain of ALX3 (Homo sapiens, UniProt O95076 139-225, L168V) (O95076 139-225 L168V): as the sequence (O95076 139-225 N203S) above, with L30V, S65N counted along it
Chain of ALX3 (Homo sapiens, UniProt O95076 139-225) (O95076 139-225): as the sequence (O95076 139-225 N203S) above, with S65N counted along it
Chain of ALX1 (Homo sapiens, UniProt Q15699 118-204) (Q15699 118-204): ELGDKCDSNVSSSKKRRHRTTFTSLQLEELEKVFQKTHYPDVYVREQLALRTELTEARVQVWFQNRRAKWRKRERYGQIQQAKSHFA
Chain of HESX1 (Homo sapiens, UniProt Q9UBX0 95-180, R165K) (Q9UBX0 95-180 R165K): as the sequence (Q9UBX0 95-180) above, with R71K counted along it
Chain of ALX1 (Homo sapiens, UniProt Q15699 118-204, L144V) (Q15699 118-204 L144V): as the sequence (Q15699 118-204) above, with L27V counted along it
Chain of HESX1 (Homo sapiens, UniProt Q9UBX0 95-180, R109Q) (Q9UBX0 95-180 R109Q): as the sequence (Q9UBX0 95-180) above, with R15Q counted along it
Chain of ALX4 (Q9H161 200-286 Q225E): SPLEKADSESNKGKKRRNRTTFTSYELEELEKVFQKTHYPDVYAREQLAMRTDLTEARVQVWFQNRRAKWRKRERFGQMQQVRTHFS
Chain of HESX1 (Homo sapiens, UniProt Q9UBX0 95-180, P111T) (Q9UBX0 95-180 P111T): as the sequence (Q9UBX0 95-180) above, with P17T counted along it
Chain of PROP1 (Homo sapiens, UniProt O75360 56-141) (O75360 56-141): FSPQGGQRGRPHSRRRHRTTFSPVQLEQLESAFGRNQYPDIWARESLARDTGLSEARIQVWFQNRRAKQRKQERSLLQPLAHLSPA
Chain of PROP1 (Homo sapiens, UniProt O75360 56-141, F88S) (O75360 56-141 F88S): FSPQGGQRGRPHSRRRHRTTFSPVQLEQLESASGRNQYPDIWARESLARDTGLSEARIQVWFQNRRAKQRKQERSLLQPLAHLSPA
Chain of ALX1 (Homo sapiens, UniProt Q15699 118-204, L144R) (Q15699 118-204 L144R): as the sequence (Q15699 118-204) above, with L27R counted along it
Chain of MSX2 (P35548 130-214 R199I): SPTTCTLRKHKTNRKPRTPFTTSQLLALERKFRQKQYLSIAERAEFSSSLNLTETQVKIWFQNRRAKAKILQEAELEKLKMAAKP
Chain of ALX3 (Homo sapiens, UniProt O95076 139-225, N203Q) (O95076 139-225 N203Q): as the sequence (O95076 139-225 N203S) above, with S65Q counted along it

CTAATTAG: the binding signal is 14 upbm affinity estimate (log intensity, higher = more binding, comparable within an allelic series) in test [1]; 13.6 upbm affinity estimate (log intensity, higher = more binding, comparable within an allelic series) in test [2]; 14.6 upbm affinity estimate (log intensity, higher = more binding, comparable within an allelic series) in [3]; 13.7 upbm affinity estimate (log intensity, higher = more binding, comparable within an allelic series) in test [4]; 13.6 upbm affinity estimate (log intensity, higher = more binding, comparable within an allelic series) in test [5]; 12.5 upbm affinity estimate (log intensity, higher = more binding, comparable within an allelic series) in test [6]. Further, the binding signal in [7] was 8.69 upbm affinity estimate (log intensity, higher = more binding, comparable within an allelic series); in test [8], 11.1 upbm affinity estimate (log intensity, higher = more binding, comparable within an allelic series); in test [9], 12.1 upbm affinity estimate (log intensity, higher = more binding, comparable within an allelic series); in [10] it was 13 upbm affinity estimate (log intensity, higher = more binding, comparable within an allelic series); in [11], 12.4 upbm affinity estimate (log intensity, higher = more binding, comparable within an allelic series); in test [12], 10.9 upbm affinity estimate (log intensity, higher = more binding, comparable within an allelic series). Also, the binding signal in [13] is 12.6 upbm affinity estimate (log intensity, higher = more binding, comparable within an allelic series); in [14], 11.6 upbm affinity estimate (log intensity, higher = more binding, comparable within an allelic series); in test [15], 12.5 upbm affinity estimate (log intensity, higher = more binding, comparable within an allelic series); in test [16], 11.3 upbm affinity estimate (log intensity, higher = more binding, comparable within an allelic series); in [17], 8.3 upbm affinity estimate (log intensity, higher = more binding, comparable within an allelic series); in [18], 8.53 upbm affinity estimate (log intensity, higher = more binding, comparable within an allelic series). In addition, the binding signal was 13.2 upbm affinity estimate (log intensity, higher = more binding, comparable within an allelic series) in test [19] and 8.81 upbm affinity estimate (log intensity, higher = more binding, comparable within an allelic series) in test [20].
ATTAATAG: the binding signal in test [1] was 10.6 upbm affinity estimate (log intensity, higher = more binding, comparable within an allelic series); in [4], 10.6 upbm affinity estimate (log intensity, higher = more binding, comparable within an allelic series); in test [7], 8.58 upbm affinity estimate (log intensity, higher = more binding, comparable within an allelic series); in [12], 8.2 upbm affinity estimate (log intensity, higher = more binding, comparable within an allelic series); in test [15], 9.29 upbm affinity estimate (log intensity, higher = more binding, comparable within an allelic series); in test [18], 7.97 upbm affinity estimate (log intensity, higher = more binding, comparable within an allelic series).
Regarding CAATTACC, the binding signal was 12.7 upbm affinity estimate (log intensity, higher = more binding, comparable within an allelic series) in [1]; 11.8 upbm affinity estimate (log intensity, higher = more binding, comparable within an allelic series) in [2]; 12.9 upbm affinity estimate (log intensity, higher = more binding, comparable within an allelic series) in test [3]; 12.6 upbm affinity estimate (log intensity, higher = more binding, comparable within an allelic series) in [4]; 12.7 upbm affinity estimate (log intensity, higher = more binding, comparable within an allelic series) in test [5]; 11.6 upbm affinity estimate (log intensity, higher = more binding, comparable within an allelic series) in test [6]. Besides, the binding signal in [7] is 8.27 upbm affinity estimate (log intensity, higher = more binding, comparable within an allelic series); in [8], 9.24 upbm affinity estimate (log intensity, higher = more binding, comparable within an allelic series); in [9], 11.3 upbm affinity estimate (log intensity, higher = more binding, comparable within an allelic series); in test [10], 12.4 upbm affinity estimate (log intensity, higher = more binding, comparable within an allelic series); in test [11], 11.3 upbm affinity estimate (log intensity, higher = more binding, comparable within an allelic series); in test [12] it was 8.97 upbm affinity estimate (log intensity, higher = more binding, comparable within an allelic series). For the same sequence, the binding signal in [13] was 11.5 upbm affinity estimate (log intensity, higher = more binding, comparable within an allelic series); in test [14], 10.3 upbm affinity estimate (log intensity, higher = more binding, comparable within an allelic series); in [15], 10.9 upbm affinity estimate (log intensity, higher = more binding, comparable within an allelic series); in [16] it was 9.72 upbm affinity estimate (log intensity, higher = more binding, comparable within an allelic series); in test [17] it was 7.4 upbm affinity estimate (log intensity, higher = more binding, comparable within an allelic series); in test [18], 7.62 upbm affinity estimate (log intensity, higher = more binding, comparable within an allelic series). The binding signal was 12.4 upbm affinity estimate (log intensity, higher = more binding, comparable within an allelic series) in [19] and 8.36 upbm affinity estimate (log intensity, higher = more binding, comparable within an allelic series) in test [20].
Turning to ACTAATTA, the binding signal in test [1] is 13.9 upbm affinity estimate (log intensity, higher = more binding, comparable within an allelic series); in test [2], 13.2 upbm affinity estimate (log intensity, higher = more binding, comparable within an allelic series); in test [3] it was 14.3 upbm affinity estimate (log intensity, higher = more binding, comparable within an allelic series); in [4] it was 13.5 upbm affinity estimate (log intensity, higher = more binding, comparable within an allelic series); in [5] it was 13.5 upbm affinity estimate (log intensity, higher = more binding, comparable within an allelic series); in test [6], 12.4 upbm affinity estimate (log intensity, higher = more binding, comparable within an allelic series). In addition, the binding signal is 8.59 upbm affinity estimate (log intensity, higher = more binding, comparable within an allelic series) in test [7]; 10.6 upbm affinity estimate (log intensity, higher = more binding, comparable within an allelic series) in test [8]; 12 upbm affinity estimate (log intensity, higher = more binding, comparable within an allelic series) in test [9]; 12.9 upbm affinity estimate (log intensity, higher = more binding, comparable within an allelic series) in [10]; 12.2 upbm affinity estimate (log intensity, higher = more binding, comparable within an allelic series) in test [11]; 10.5 upbm affinity estimate (log intensity, higher = more binding, comparable within an allelic series) in test [12]. Moreover, the binding signal was 12.4 upbm affinity estimate (log intensity, higher = more binding, comparable within an allelic series) in [13]; 11.5 upbm affinity estimate (log intensity, higher = more binding, comparable within an allelic series) in test [14]; 12.4 upbm affinity estimate (log intensity, higher = more binding, comparable within an allelic series) in test [15]; 11.2 upbm affinity estimate (log intensity, higher = more binding, comparable within an allelic series) in test [16]; 8.34 upbm affinity estimate (log intensity, higher = more binding, comparable within an allelic series) in test [17]; 8.35 upbm affinity estimate (log intensity, higher = more binding, comparable within an allelic series) in [18]. Besides, the binding signal was 13 upbm affinity estimate (log intensity, higher = more binding, comparable within an allelic series) in [19] and 8.73 upbm affinity estimate (log intensity, higher = more binding, comparable within an allelic series) in [20].
Turning to ACCAATTA, the binding signal was 13.7 upbm affinity estimate (log intensity, higher = more binding, comparable within an allelic series) in test [1]; 12.7 upbm affinity estimate (log intensity, higher = more binding, comparable within an allelic series) in [2]; 13.8 upbm affinity estimate (log intensity, higher = more binding, comparable within an allelic series) in test [3]; 13.6 upbm affinity estimate (log intensity, higher = more binding, comparable within an allelic series) in [4]; 13.4 upbm affinity estimate (log intensity, higher = more binding, comparable within an allelic series) in test [5]; 12.1 upbm affinity estimate (log intensity, higher = more binding, comparable within an allelic series) in [6]. Further, the binding signal in test [7] was 8.43 upbm affinity estimate (log intensity, higher = more binding, comparable within an allelic series); in test [8], 10.4 upbm affinity estimate (log intensity, higher = more binding, comparable within an allelic series); in test [9], 11.7 upbm affinity estimate (log intensity, higher = more binding, comparable within an allelic series); in test [10] it was 12.8 upbm affinity estimate (log intensity, higher = more binding, comparable within an allelic series); in [11], 12 upbm affinity estimate (log intensity, higher = more binding, comparable within an allelic series); in test [12], 10.8 upbm affinity estimate (log intensity, higher = more binding, comparable within an allelic series). For the same sequence, the binding signal in test [13] was 12.3 upbm affinity estimate (log intensity, higher = more binding, comparable within an allelic series); in test [14], 11.1 upbm affinity estimate (log intensity, higher = more binding, comparable within an allelic series); in test [15] it was 12.3 upbm affinity estimate (log intensity, higher = more binding, comparable within an allelic series); in [16], 10.7 upbm affinity estimate (log intensity, higher = more binding, comparable within an allelic series); in [17] it was 7.81 upbm affinity estimate (log intensity, higher = more binding, comparable within an allelic series); in test [18], 8.41 upbm affinity estimate (log intensity, higher = more binding, comparable within an allelic series). The binding signal in test [19] is 12.7 upbm affinity estimate (log intensity, higher = more binding, comparable within an allelic series); in test [20], 8.62 upbm affinity estimate (log intensity, higher = more binding, comparable within an allelic series).

These data come from article PMC11006913.
